HCMV antiviral: blocks human cytomegalovirus replication. HFF cells, HCMV-luciferase reporter, 72 h; active compounds read low. activity change, negative = inhibition, % at 57.5 µM. 410,000 compounds, 4.5% hits; in the data active means activity change below about -60%; inconclusive means no clear call, values can overlap the other calls; inactive means above about -39%
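Screen run at 2 compound doses on HFFs infected with reporter HCMV, MOI 1 PFU/cell. Luciferase activity from cell lysates at 72 h post infection gave inhibition relative to buffer-only and Salinomycin wells.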
FMDV antiviral: foot and mouth disease virus antiviral activity. FMDV antiviral cell-based qHTS. Potency, µM (highest dose often 57.9 µM), inactives show at the highest dose activity change, negative = inhibition, usual class: inhibitors. 410,000 compounds, 1.2% hits; calls by dose curve; tested in HEK293T cells; further: read-out not given here; potency means the concentration at half of the fitted maximal effect; nearly all actives have a fitted effect of over 45% in size
HCV inh: inhibitors of hepatitis C virus infection | Huh7.5.1 HCVcc-Cre infection, luciferase reporter, 44 h | Potency, µM (doses to about 41.8 µM), for the others: at the highest dose activity change, negative = inhibition, actives largely listed as inhibitors | 340,000 compounds, 3.4% hits; further: potency means the concentration at half of the fitted maximal effect
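Antiviral activity was scored by luciferase reporter output from cells infected with HCVcc-Cre (~0.5 moi) in presence of compound, 44 h infection period, cells seeded 1,000/well 4 h prior.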
Giardia FBPA inh: inhibitors of Giardia lamblia fructose-1,6-bisphosphate aldolase. A8B2U2. 290,000 compounds, 0.71% hits. AID 2451. purified Giardia FBPA. Potency, µM (titrated, usually from 59.6 µM), for the others: at the top dose activity, negative = inhibition, hits mostly inhibitors; further: potency means the concentration at half of the fitted maximal effect; nearly all actives have a fitted effect of over 55% in size
Target sequence (A8B2U2 whole entry, looked up): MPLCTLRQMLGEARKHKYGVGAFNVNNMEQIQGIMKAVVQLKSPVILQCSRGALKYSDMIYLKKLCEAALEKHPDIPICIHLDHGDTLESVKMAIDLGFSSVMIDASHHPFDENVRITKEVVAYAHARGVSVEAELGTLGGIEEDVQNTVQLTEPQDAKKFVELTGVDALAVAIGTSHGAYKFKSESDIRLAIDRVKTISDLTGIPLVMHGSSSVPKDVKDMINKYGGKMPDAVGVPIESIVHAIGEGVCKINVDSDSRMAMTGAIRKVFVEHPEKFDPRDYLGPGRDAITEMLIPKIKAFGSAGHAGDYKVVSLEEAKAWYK
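40 nM FBPA preincubated 10 min at RT with compound (up to 57.5 uM final), then substrate plus GAPDH/TPI/NAD/arsenate coupling and diaphorase/resazurin added. Fluorescence read after 20 min at RT, 525/598 nm.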
VACV mCherry inh: inhibitors of vaccinia virus infection (mCherry reporter signal); Vaccinia virus mCherry reporter infection, fluorescence; Potency, µM (series often up to 36.5 µM), for the others: top-dose activity change, negative = inhibition, hits mostly inhibitors; 310,000 compounds, 0.63% hits; calls by dose curve; tested in A549 cells; further: potency means the concentration at half of the fitted maximal effect; nearly all actives have a fitted effect of over 35% in size
Vaccinia Venus: inhibitors of vaccinia virus (Venus reporter) | Vaccinia virus Venus reporter expression, fluorescence | Potency, µM (highest dose often 36.5 µM), for inactives: at the highest dose activity change, negative = inhibition, usual class: inhibitors | 330,000 compounds, 0.46% hits | AID 720580; calls by dose curve; tested in A549 cells; further: potency means the concentration at half of the fitted maximal effect; nearly all actives have a fitted effect of over 30% in size
* = called active by the depositor; ! = repeats disagree; [ ] = dose if it differs, or a comment. Only some compounds are listed: those with a hit (about 7.5% of all), similar ones and a draw of the others. Unless noted, the call rests on the fitted dose curve; in most records, active means well fitted curve in the direction sought with a large enough effect; inconclusive means small, poorly fitted or top-dose-only effect, or another doubt; inactive means no such curve, though single readings can be large; an effect the other way counts as inactive or inconclusive. On the % scale 0 is the no-effect control and ±100 the full control effect.

For C=CCOc1ccc(Br)cc1/C=N/O the results were HCMV antiviral -1, FMDV antiviral -28%, HCV inh 11µM*, Giardia FBPA inh -2% and Vaccinia Venus -12%.
`COc1ccc2c(c1)c1c(c(=O)n(-c3cccc(Cl)c3)c(=O)n1CC(=O)N1CCCC1)n2C` gave HCMV antiviral -2, FMDV antiviral -17%, VACV mCherry inh -2% and Vaccinia Venus -1%.
Screening Cc1cc(C)cc(NS(=O)(=O)c2ccc(-c3cnc(C4CC4)o3)cc2)c1 returned HCMV antiviral inconclusive, FMDV antiviral -9% and HCV inh 5%.
`CCc1cccc(-n2nnc(-c3nc(-c4cccs4)no3)c2N)c1` gave HCMV antiviral 15, FMDV antiviral 42%, VACV mCherry inh -10%[7.34 µM] and Vaccinia Venus -4%[7.34 µM].
For COc1ccccc1/C=C/CN1CCC(n2nccc2NC(=O)CCc2ccccc2)CC1 the results were HCMV antiviral inconclusive, FMDV antiviral inconclusive, HCV inh 3.5µM* and Giardia FBPA inh -1%.
`NS(=O)(=O)c1ccc(N2N=C(c3ccc(Br)cc3)CC2c2ccc(F)cc2)cc1` (stereo not given) gave HCMV antiviral -17, FMDV antiviral 22µM*, HCV inh inconclusive, Giardia FBPA inh -12%, VACV mCherry inh 16µM* and Vaccinia Venus 11µM*.
For Cc1cc(C(C)(C)CC(C)(C)C)ccc1OCCOCC[N+](C)(C)Cc1ccccc1 the results were HCMV antiviral -94*, FMDV antiviral inconclusive, HCV inh 2.8µM*, Giardia FBPA inh 4%, VACV mCherry inh 10µM* and Vaccinia Venus 10µM*.
CCOc1ccc(C(=O)N/N=C/c2ccc(-c3ccc(S(=O)(=O)Nc4ncccn4)cc3)o2)cc1 was read as HCMV antiviral 2, FMDV antiviral 14%, HCV inh inconclusive and Giardia FBPA inh 3%.
Screening Cc1ccc(Cn2c(=N)n(CC(O)COc3ccccc3)c3ccccc32)cc1 (stereo not given) returned HCMV antiviral -35, FMDV antiviral 0%, HCV inh inconclusive, Giardia FBPA inh -1%, VACV mCherry inh inconclusive and Vaccinia Venus inconclusive.
COc1cccc(C2NC(=S)NC3=C2CCc2ccccc23)c1 (stereo not given) was read as HCMV antiviral inconclusive, FMDV antiviral -2%, HCV inh inconclusive, Giardia FBPA inh 16µM*, VACV mCherry inh -8% and Vaccinia Venus -10%.
`COc1cc(NC(=O)c2noc3c2CC(C)CC3)c(OC)cc1Cl` (stereo not given) gave HCMV antiviral 31, FMDV antiviral 4%, VACV mCherry inh inactive and Vaccinia Venus -8%.
CC1=CC(C)(C)N2C(=O)C(=O)c3cc(OC(=O)c4ccco4)cc1c32 was read as HCMV antiviral -88*, FMDV antiviral 6%, HCV inh 18%, Giardia FBPA inh inconclusive, VACV mCherry inh -16% and Vaccinia Venus 2%.
Screening CCOC(=O)c1cnc2ccc(C)cc2c1Nc1ccc(N(CC)CC)cc1 returned HCMV antiviral -106*, FMDV antiviral 0%, VACV mCherry inh inconclusive and Vaccinia Venus inconclusive.
CC1CCCN(CCOc2cccc(Oc3ccccc3)c2)C1 (stereo not given) was read as HCMV antiviral -16, FMDV antiviral -6%, HCV inh -8% and Giardia FBPA inh inconclusive.
O=C(NN(c1ccccc1)c1ccccc1)c1ccc([N+](=O)[O-])o1 was read as HCMV antiviral -93*, FMDV antiviral 0%, HCV inh inconclusive, Giardia FBPA inh -18%, VACV mCherry inh -15% and Vaccinia Venus -16%.
Screening CCn1nc(C)c(NC(=O)/C=C/c2ccc(OC)c(COc3ccc(Cl)cc3Br)c2)c1C returned HCMV antiviral -64*, FMDV antiviral 0%, HCV inh inconclusive, Giardia FBPA inh -3%, VACV mCherry inh -11% and Vaccinia Venus -9%.
For O=C1NC[C@@H](CCCCN2C[C@H](Cc3ccccc3)N(CCC3CCCCC3)C(=O)C2=O)N(Cc2ccccc2)C1=O the results were HCMV antiviral -17, FMDV antiviral 21%, VACV mCherry inh -14% and Vaccinia Venus -2%.
COc1ccc(/C=C2\SC(N)=NC2=O)cc1Br was read as HCMV antiviral -15, FMDV antiviral 0%, HCV inh -21%, Giardia FBPA inh -9%, VACV mCherry inh -21% and Vaccinia Venus -22%.
For Cc1cccc(Nc2nc(N)c([N+](=O)[O-])c(N3CC(C)CC(C)C3)n2)c1 (stereo not given) the results were HCMV antiviral -63*, FMDV antiviral 22µM*, HCV inh 6.3µM*, Giardia FBPA inh -9%, VACV mCherry inh 20µM* and Vaccinia Venus inconclusive.
Screening CN(CCNC(=O)C1CC(=O)N(c2ccc(F)c(Cl)c2)C1)Cc1ccccc1 (stereo not given) returned HCMV antiviral -67*, HCV inh -29%, Giardia FBPA inh 4%, VACV mCherry inh -12% and Vaccinia Venus -25%.
`O=Cc1ccc(OC2OCCOC2Oc2ccc(C=O)cc2)cc1` (stereo not given) gave HCMV antiviral 36, FMDV antiviral -24%, HCV inh 9%, Giardia FBPA inh 3%, VACV mCherry inh inactive and Vaccinia Venus 2%.
COc1ccc(F)cc1S(=O)(=O)Nc1ccc2c(c1)CCCN2C(=O)c1cccs1 was read as HCMV antiviral -75*, FMDV antiviral 0%, VACV mCherry inh -10% and Vaccinia Venus -13%.
`COC(=O)[C@@H](NC(=O)O[C@@H]1C(=O)c2cc(OC)ccc2O[C@H]1c1ccc(OC)c(Br)c1)C(C)C` gave Giardia FBPA inh -1%.
`C=C1CCC[C@]2(C)C[C@H]3OC(=O)C(CNC(C)CCCC(C)C)[C@H]3CC12` (stereo not given in full) gave HCMV antiviral -68*, FMDV antiviral -19%, HCV inh inconclusive, Giardia FBPA inh 5%, VACV mCherry inh inconclusive and Vaccinia Venus 7.1µM*.
`CC(=O)Nc1ncc(Cc2cccc(Cl)c2)s1` gave HCMV antiviral -33, FMDV antiviral 0%, HCV inh -17%, Giardia FBPA inh -3%, VACV mCherry inh inactive and Vaccinia Venus -17%.
Screening Cc1ccccc1NC(=O)Nc1ccc2nc(N3CCN(C)CC3)cc(C)c2c1 returned HCMV antiviral -22, FMDV antiviral -15%, VACV mCherry inh -11% and Vaccinia Venus -7%.
`Cc1cc2c(c(/C=C/C(=O)c3ccccc3)c1)OC1(C=C2)Oc2ccccc2C(=O)N1C` (stereo not given) gave HCMV antiviral -13, FMDV antiviral 25µM*, HCV inh 13µM*, Giardia FBPA inh -10%, VACV mCherry inh -13% and Vaccinia Venus -5%.
For COc1ccc(C(=O)Nc2ccccc2C(=O)NC(C(=O)NCc2ccco2)C(C)C)cc1 (stereo not given) the results were HCMV antiviral -19, FMDV antiviral -6%, HCV inh -20%, Giardia FBPA inh 6% and Vaccinia Venus -8%.

High-throughput results deposited in PubChem by National Center for Advancing Translational Sciences (NCATS).
